Where a name gives a salt, the structure may show the parent alone. ± gives the standard deviation of the averaged measurements.
Test system: A549
Assay: relative viability (normalised to negative control = 1, bortezomib = 0) (fraction); higher = less cytotoxic
Settings: inflammatory serum-free RHB-A with cytokines + LPS, 5 d + 24 h CellTiter-Blue
[1] = compound 30 nM, GSK126 pretreatment: 5 uM GSK126
[2] = compound 30 nM, GSK126 pretreatment: none (vehicle)
[3] = compound 300 nM, GSK126 pretreatment: 5 uM GSK126
[4] = compound 300 nM, GSK126 pretreatment: none (vehicle)

CN1CC[C@H](c2c(O)cc(O)c3c(=O)cc(-c4ccccc4Cl)oc23)[C@H](O)C1 [Flavopiridol (Alvocidib)]
relative viability [1]: 0.777 ± 0.11 | relative viability [2]: 0.771 ± 0.15 | relative viability [3]: 0.0118 ± 0.0013 | relative viability [4]: 0.0301 ± 0.0094

COc1ccc(-c2ccc3c(N4CCOCC4)nc(N4C[C@@H](C)O[C@@H](C)C4)nc3n2)cc1CO
relative viability [1]: 0.708 ± 0.013 | relative viability [2]: 0.745 ± 0.027 | relative viability [3]: 0.428 ± 0.052 | relative viability [4]: 0.515 ± 0.086

Nc1ncnc2c1c(-c1cccc(OCc3ccccc3)c1)cn2C1CC(CN2CCCC2)C1 (stereo not drawn)
relative viability [1]: 0.733 ± 0.037 | relative viability [2]: 0.748 ± 0.028 | relative viability [3]: 0.287 ± 0.021 | relative viability [4]: 0.333 ± 0.059

S=C(NCc1ccc2c(c1)OCO2)N1CCN(c2ncnc3c2oc2ccccc23)CC1 [Amuvatinib (MP-470); MP-470]
relative viability [1]: 0.861 ± 0.067 | relative viability [2]: 0.848 ± 0.057 | relative viability [3]: 0.917 ± 0.15 | relative viability [4]: 1.07 ± 0.072

Cc1ccc([N+](=O)[O-])cc1S(=O)(=O)N(C)/N=C/c1cnc2ccc(Br)cn12 [PIK-75 Hydrochloride]
relative viability [1]: 0.0451 ± 0.0082 | relative viability [2]: 0.101 ± 0.062 | relative viability [3]: -0.00172 ± 0.0047 | relative viability [4]: -0.00104 ± 0.0047

Nc1ccn([C@@H]2O[C@H](CO)[C@@H](O)C2(F)F)c(=O)n1 [Gemcitabine hydrochloride; Gemcitabine HCl]
relative viability [1]: 0.396 ± 0.12 | relative viability [2]: 0.264 ± 0.087 | relative viability [3]: 0.39 ± 0.093 | relative viability [4]: 0.19 ± 0.087

COc1cc(Nc2ncc(F)c(Nc3ccc4c(n3)N(COP(=O)(O)O)C(=O)C(C)(C)O4)n2)cc(OC)c1OC
relative viability [1]: 0.929 ± 0.03 | relative viability [2]: 0.888 ± 0.056 | relative viability [3]: 0.952 ± 0.013 | relative viability [4]: 0.983 ± 0.067

Reference: the supplement of paper PMC6279402
